# Measurements published in PubChem BioAssay.
# Active and inactive are the calls of the source. Unless noted, no rule for the calls is given here.
# How the values were obtained:
# [1] = test system: Wnt5a (protein binding on small-molecule microarray); assay: small molecules binding Wnt5a protein – biophysical, small-molecule microarray, 635/667 nm fluorescence, primary screen (AID 1142); conditions: 635 nm fluorescence, higher = more signal;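 also: fluorescence read at 667 nm with signal to noise per printed feature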
# [2] = ATP-based viability of Huh7 replicon cells – cell-based, CellTiter-Glo luminescence, basal, 48 h, cytotoxicity control for HCV replication inhibitor project, primary screen (AID 1143); conditions: higher = more signal, called active from +8 up or from −8 down;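 also: Huh7 hepatoma cells carrying a hepatitis C replication reporter with no stimulus; test concentration not given here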
# [3] = Pseudomonas biofilm growth suppression – PAO1 strain, BacTiter-Glo luminescence, LB-PBS, primary screen (AID 1144); conditions: P. aeruginosa PAO1 biofilm, 12 h, higher = more signal
# [4] = basal CRE-LacZ reporter activity in PC12 – cell-based, unstimulated, primary screen (AID 1145); conditions: no forskolin, luminescence, 4.5 h, higher = more signal, called active from +8 up or from −8 down
# [5] = forskolin-driven CRE-LacZ activity in PC12 – cell-based, CRE-LacZ reporter, forskolin-stimulated, primary screen (AID 1146); conditions: luminescence, 4.5 h, higher = more signal, called active from +8 up or from −8 down;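 also: PC12 cells with 6xCRE LacZ reporter stimulated by forskolin 10 µM; beta-galactosidase reporter signal reflecting CREB driven transcription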
# [6] = biological target: Streptavidin (Streptomyces avidinii) (UniProt P22629); assay: compounds binding control protein streptavidin – biophysical, small-molecule microarray, 635/667 nm fluorescence, artefact control for SMM compound annotation, primary screen (AID 1147); conditions: higher = more signal;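 also: signal reflects streptavidin binding to arrayed compounds as a control protein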
# Streptavidin (Streptomyces avidinii), sequence (P22629 whole entry, looked up): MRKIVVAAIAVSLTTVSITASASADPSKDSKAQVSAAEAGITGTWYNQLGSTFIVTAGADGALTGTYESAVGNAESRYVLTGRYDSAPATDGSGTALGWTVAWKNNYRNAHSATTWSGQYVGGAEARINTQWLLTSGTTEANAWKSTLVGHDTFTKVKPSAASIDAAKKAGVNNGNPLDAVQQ
# [7] = probe aInhba binding on compound microarray – biochemical, small-molecule microarray, 635/667 nm fluorescence, primary screen (AID 1148); conditions: higher = more signal;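 also: score merges 667nm spot fluorescence with signal-to-noise for antibody binding to printed compounds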
# Torsin-1A (Homo sapiens) [8] = biological target: Torsin-1A (Homo sapiens) (UniProt O14656); assay: TOR1A wild-type binding on microarray – cell lysate, small-molecule microarray, lysate, 635/667 nm, primary screen (AID 1149); conditions: COS7 hTOR1A-WT lysate, 635 nm fluorescence, higher = more signal
# Torsin-1A (Homo sapiens), sequence (O14656 whole entry, looked up): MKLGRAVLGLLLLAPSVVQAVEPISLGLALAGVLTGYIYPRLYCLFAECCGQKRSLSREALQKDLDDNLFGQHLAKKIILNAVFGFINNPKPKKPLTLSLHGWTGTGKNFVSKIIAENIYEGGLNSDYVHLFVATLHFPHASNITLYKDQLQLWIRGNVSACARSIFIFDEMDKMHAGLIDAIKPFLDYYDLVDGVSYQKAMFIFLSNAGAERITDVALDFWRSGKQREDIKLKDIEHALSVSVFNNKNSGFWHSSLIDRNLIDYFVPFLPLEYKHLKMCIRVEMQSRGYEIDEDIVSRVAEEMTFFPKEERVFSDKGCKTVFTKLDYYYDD
# Torsin-1A (Homo sapiens) [9] = biological target: Torsin-1A (Homo sapiens) (UniProt O14656); assay: torsin A mutant lysate binding on microarrays – cell lysate, small-molecule microarray, COS7 lysate, 635/667 nm fluorescence, primary screen (AID 1150); conditions: COS7 hTOR1A mutant lysate, 635 nm fluorescence, higher = more signal;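 also: score pools 667 nm emission and signal to noise measuring lysate protein binding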
# [10] = test system: Sonic hedgehog protein (Shh); assay: Sonic hedgehog microarray binding compounds – biochemical, small-molecule microarray, 635/667 nm fluorescence, primary screen (AID 1151); conditions: 635 nm fluorescence, higher = more signal;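 also: Shh protein binding to compounds spotted on small-molecule microarray slides; score combines spot fluorescence intensity with signal-to-noise across triplicate slides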
# [11] = optical density shifts of acrAB sulA E. coli – strain DRC41, OD650, 48 h, E. coli filamentation inducer project, primary screen (AID 1152); conditions: higher = more signal, called active from +8 up or from −8 down;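 also: E. coli MC1000 strain DRC41 lacking acrAB efflux pump and sulA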
# [12] = probe aLefty1 binding on compound microarray – biochemical, small-molecule microarray, 635/667 nm fluorescence, primary screen (AID 1153); conditions: higher = more signal;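 also: score merges spot fluorescence with signal-to-noise ratio from the scanned slide images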
# [13] = plasmodial surface anion channel blockers, osmotic lysis – cell-based, P. falciparum Indochina, OD700, 1 h, primary screen (AID 1154); conditions: P. falciparum Indochina infected RBC osmotic lysis, higher = more signal, called active from +8 up or from −8 down
# [14] = plasmodial surface anion channel blockers, osmotic lysis – cell-based, P. falciparum Indochina, OD700, 2 h, primary screen (AID 1155);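 also: lysis reports solute entry through the parasite surface anion channel PSAC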; conditions: P. falciparum Indochina infected erythrocytes, higher = more signal, called active from +8 up or from −8 down
# [15] = changes in parasitized red cell lysis, either direction – P. falciparum Indochina, OD700, 3 h, PSAC antagonist project, primary screen (AID 1156); conditions: P. falciparum-infected erythrocytes, osmotic lysis, higher = more signal, called active from +8 up or from −8 down
# [16] = plasmodial surface anion channel blockers, osmotic lysis – cell-based, P. falciparum Indochina, OD700, 18 h, primary screen (AID 1157); conditions: P. falciparum Indochina infected erythrocytes, osmotic lysis OD700, 18 h; higher = more signal, called active from +8 up or from −8 down
# [17] = S6 kinase pathway phospho-S6 level changes – cell-based, A549, cytoblot, luminescence, serum-stimulated, primary screen (AID 1158); conditions: 5 h, higher = more signal;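 also: serum-stimulated A549 lung adenocarcinoma cells; signal is phosphorylated S6 detected by cytoblot immunostaining with HRP secondary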
# [18] = biological target: NADPH oxidase 2 (Homo sapiens) (UniProt P04839); assay: compounds shifting NOX2 Amplex Red fluorescence – cell-based, HEK293-NOX2, PMA-stimulated, NOX inhibitor project, primary screen (AID 1159); conditions: 45 min, higher = more signal, called active from +8 up or from −8 down; also: test concentration not given here
# NADPH oxidase 2 (Homo sapiens), sequence (P04839 whole entry, looked up): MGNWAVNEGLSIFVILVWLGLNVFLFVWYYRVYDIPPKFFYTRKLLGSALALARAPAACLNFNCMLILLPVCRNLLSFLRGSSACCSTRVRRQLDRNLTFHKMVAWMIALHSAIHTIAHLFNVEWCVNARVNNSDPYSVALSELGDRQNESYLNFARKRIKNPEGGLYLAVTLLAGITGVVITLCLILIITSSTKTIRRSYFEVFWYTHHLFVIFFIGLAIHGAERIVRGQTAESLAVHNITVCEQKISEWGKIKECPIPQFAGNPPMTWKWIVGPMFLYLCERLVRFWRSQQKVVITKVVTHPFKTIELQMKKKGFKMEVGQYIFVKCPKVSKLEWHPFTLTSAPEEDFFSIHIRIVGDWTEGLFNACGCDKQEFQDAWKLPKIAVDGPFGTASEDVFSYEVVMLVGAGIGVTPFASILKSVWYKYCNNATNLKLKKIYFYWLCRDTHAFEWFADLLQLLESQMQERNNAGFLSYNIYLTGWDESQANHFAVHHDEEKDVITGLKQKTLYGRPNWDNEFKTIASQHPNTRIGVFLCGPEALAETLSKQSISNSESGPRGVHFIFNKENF
# [19] = biological target: NADPH oxidase 4 (Homo sapiens) (UniProt Q9NPH5); assay: compounds shifting NOX4 Amplex Red fluorescence – cell-based, HEK293-NOX4, tetracycline-induced, NOX inhibitor project, primary screen (AID 1160); conditions: HEK293-NOX4, Amplex Red H2O2 fluorescence, 45 min; higher = more signal, called active from +8 up or from −8 down
# NADPH oxidase 4 (Homo sapiens), sequence (Q9NPH5 whole entry, looked up): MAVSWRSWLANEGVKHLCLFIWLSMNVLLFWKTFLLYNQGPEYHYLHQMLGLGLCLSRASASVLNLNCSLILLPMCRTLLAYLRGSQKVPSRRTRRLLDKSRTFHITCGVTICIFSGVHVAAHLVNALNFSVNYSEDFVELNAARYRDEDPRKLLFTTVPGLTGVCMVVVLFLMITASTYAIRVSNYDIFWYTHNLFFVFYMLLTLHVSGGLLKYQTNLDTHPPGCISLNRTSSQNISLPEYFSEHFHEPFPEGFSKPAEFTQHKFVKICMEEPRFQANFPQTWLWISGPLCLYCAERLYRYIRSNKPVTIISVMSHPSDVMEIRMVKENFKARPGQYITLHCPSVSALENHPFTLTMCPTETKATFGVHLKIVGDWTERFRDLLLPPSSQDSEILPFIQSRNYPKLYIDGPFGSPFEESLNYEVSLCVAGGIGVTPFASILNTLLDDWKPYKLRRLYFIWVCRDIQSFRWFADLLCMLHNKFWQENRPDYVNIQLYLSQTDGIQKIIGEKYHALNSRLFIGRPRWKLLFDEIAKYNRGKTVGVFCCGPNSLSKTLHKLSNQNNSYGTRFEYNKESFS
# [20] = biological target: NADPH oxidase 5 (Homo sapiens) (UniProt Q96PH1); assay: compounds shifting NOX5 Amplex Red fluorescence – cell-based, HEK293-NOX5, NOX inhibitor project, primary screen (AID 1161); conditions: HEK293-NOX5, ionomycin, 45 min, higher = more signal
# NADPH oxidase 5 (Homo sapiens), sequence (Q96PH1 whole entry, looked up): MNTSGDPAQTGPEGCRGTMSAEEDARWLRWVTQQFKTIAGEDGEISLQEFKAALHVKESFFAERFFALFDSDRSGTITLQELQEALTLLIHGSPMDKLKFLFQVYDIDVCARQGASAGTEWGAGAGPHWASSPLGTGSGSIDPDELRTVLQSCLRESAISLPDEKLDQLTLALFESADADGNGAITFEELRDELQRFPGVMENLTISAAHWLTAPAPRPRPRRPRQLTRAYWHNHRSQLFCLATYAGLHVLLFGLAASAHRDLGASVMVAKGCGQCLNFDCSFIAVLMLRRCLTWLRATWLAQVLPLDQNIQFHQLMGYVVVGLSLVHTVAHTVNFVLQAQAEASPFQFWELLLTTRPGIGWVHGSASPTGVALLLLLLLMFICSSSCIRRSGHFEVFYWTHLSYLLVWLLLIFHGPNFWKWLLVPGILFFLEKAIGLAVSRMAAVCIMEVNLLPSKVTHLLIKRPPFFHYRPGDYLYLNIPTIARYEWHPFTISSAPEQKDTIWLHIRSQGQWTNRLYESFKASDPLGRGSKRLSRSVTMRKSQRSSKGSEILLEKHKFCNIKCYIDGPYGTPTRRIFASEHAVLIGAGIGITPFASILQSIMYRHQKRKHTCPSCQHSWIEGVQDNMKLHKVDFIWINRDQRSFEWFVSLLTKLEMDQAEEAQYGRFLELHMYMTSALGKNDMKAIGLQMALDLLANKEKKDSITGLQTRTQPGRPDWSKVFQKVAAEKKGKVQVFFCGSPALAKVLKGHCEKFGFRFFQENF
SMILES,composite z-score [1],z-score [2],z-score [3],z-score [4],z-score [5],composite z-score [6],composite z-score [7],composite z-score (Torsin-1A (Homo sapiens) [8]),composite z-score (Torsin-1A (Homo sapiens) [9]),composite z-score [10],z-score [11],composite z-score [12],z-score [13],z-score [14],z-score [15],z-score [16],z-score [17],z-score [18],z-score [19],z-score [20]
CCOC(=O)C1=C[C@@H](c2ccccc2)N(S(=O)(=O)c2ccc(C)cc2)[C@H]1c1ccc(F)cc1,0.0679,-3.77 (inactive),0.449 (inactive),-0.826 (inactive),-0.552 (inactive),0.95,0.225,0.347,0.431,0.488,-1.15 (inactive),0.275,1.66 (inactive),1.42 (inactive),-0.101 (inactive),1 (inactive),-0.217,0.108 (inactive),0.814 (inactive),-0.291
O=C1C[C@@](C(=O)NCCN2CCOCC2)(c2ccc([N+](=O)[O-])cc2)[C@@H](c2ccc(CO)cc2)N1C1CCCCC1,0.25,0.204 (inactive),0.82 (inactive),0.351 (inactive),-0.303 (inactive),0.316,0.196,0.143,0.555,0.452,1.21 (inactive),-0.154,2.02 (inactive),0.834 (inactive),3.08 (inactive),-0.137 (inactive),-0.371,0.768 (inactive),0.947 (inactive),0.24
C/C(=N\O)C(=O)NCCCCCNC(=O)OCc1ccccc1,0.321,-0.564 (inactive),–,1.67 (inactive),-1.47 (inactive),1.24,-0.0471,0.228,0.173,0.371,1.93 (inactive),-0.194,15.4 (active),2.09 (inactive),-0.222 (inactive),0.501 (inactive),-0.246,-0.459 (inactive),0.0531 (inactive),-0.588
COC(=O)C[C@H]1O[C@]2(C(=O)N(Cc3ccccc3)c3ccc(I)cc32)[C@@H](C)[C@@H]1[Si](C)(C)c1ccc(OC)cc1,-0.213,-1.09 (inactive),-0.135 (inactive),-0.505 (inactive),-0.522 (inactive),0.0595,-0.106,-0.181,-0.0957,-0.657,-0.562 (inactive),-0.235,1.09 (inactive),0.544 (inactive),0.558 (inactive),0.574 (inactive),1.01,1.89 (inactive),-2.05 (inactive),0.00992
CC(C)(C)OC(=O)CC[C@]1(C(=O)N2CCCCC2)N=C(c2ccc(OCCCO)cc2)O[C@H]1c1ccccc1,0.836,-3.16 (inactive),0.418 (inactive),1.55 (inactive),-1.85 (inactive),2.08,-0.0112,1.68,1.04,1.19,0.978 (inactive),-0.294,24 (active),6.24 (inactive),1.03 (inactive),-0.186 (inactive),2.2,-1.41 (inactive),1.02 (inactive),0.541
COc1cc2c(cc1OC)CN(C(=O)[C@H]1[C@@H]3C(=O)O[C@@H](c4ccccc4)[C@@H](c4ccccc4)N3[C@@H](c3ccc(O)cc3)[C@]13C(=O)Nc1ccc(C#CC4(O)CCCCCC4)cc13)CC2,0.723,-0.715 (inactive),-0.785 (inactive),0.425 (inactive),0.603 (inactive),2.42,0.472,0.601,1.36,1.39,-0.287 (inactive),1.76,0.621 (inactive),1.23 (inactive),0.89 (inactive),0.737 (inactive),0.48,1.79 (inactive),-0.239 (inactive),1.02
COc1ccc(NN2C(C(O)c3cc(OC)c(OC)c(OC)c3)C=CC3C(=O)N(C4CCCCC4)C(=O)C32)cc1 (centres undefined),0.866,-1.6 (inactive),-0.272 (inactive),0.285 (inactive),0.907 (inactive),1.14,0.294,-0.125,0.236,0.377,-0.413 (inactive),0.06,11.5 (active),1.74 (inactive),0.752 (inactive),0.558 (inactive),-0.241,-1.55 (inactive),-1.85 (inactive),-2.67
COC(=O)C1=CC(c2ccc(CO)cc2)=CC(c2cccs2)N(Cc2cccc(OC(F)(F)F)c2)C=C1C(=O)OC (centres undefined),0.0365,-3.08 (inactive),0.714 (inactive),0.0924 (inactive),-0.287 (inactive),2.29,0.248,0.947,0.76,0.381,-1.66 (inactive),0.641,10.9 (active),1.87 (inactive),0.615 (inactive),1.43 (inactive),-0.264,-1.76 (inactive),-1.96 (inactive),-2.87
